The record followed here is PubChem BioAssay.

Assay [1] is described as follows: circadian clock period modulators, cell-based, LOPAC library, luminescence reporter (AID 2774).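 Note: values are relative to mean of DMSO wells on each plate.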 The following applies: circadian reporter cells, at 7 µM, actives lie on both sides.
In assay [2] the test system is Aerobactin synthetase IucA (Klebsiella pneumoniae). Description: IucA aerobactin synthetase inhibitors, biochemical, Tocris library, absorbance (AID 1345561).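 Note: 100% = enzyme without compound and 0% = no enzyme.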 The following applies: purified IucA enzyme assay, absorbance (OD) read-out; stronger effect = lower value;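 tested at 8 µM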.
The nature of assay [3]: sensitizers of A549 cells to miR-34 induction, primary screen, imaging, A549 dox-inducible miR-34, nuclei and caspase counts (AID 1347080;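 active = compounds whose cell count with miR-34 switched on is under 0.7 times the count with it off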). The following applies: A549 miR-34 inducible, Hoechst nuclei count, 48 h.
Assay [4] can be described thus: inhibitors of Cryptococcus chitosan production, flow cytometry, Cibacron Brilliant Red staining (AID 1347148).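 Note: compound exposure lasted three days at 37 degrees C.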 The following applies: Cryptococcus neoformans chitosan, stronger effect = lower value; at 10 µM unless noted. (In flow cytometry, cells or beads pass a laser one at a time.)
Assay [5] can be described thus: viability rescue of complex I mutant cybrids, primary screen, cell-based, galactose medium, ATP luminescence (AID 1645843;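 active = z-score of at least 1.8 in each of two replicates, scored against plate mean and spread of sample wells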;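 note: positive z means more ATP and so rescue of galactose-driven cybrid death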). The following applies: complex I mutant cybrid cells, 72 h, stronger effect = higher value.
In assay [6] the test system is Hepatitis C virus NS3 helicase. As to the kind of experiment: HCV NS3 helicase inhibitors, primary screen, biochemical, fluorescence polarization, LOPAC1280 library (AID 687035; in the data active = inhibition above about 37%). The conditions noted are these: Purified HCV NS3 helicase, Cy5-dT15 ssDNA binding fluorescence polarization; stronger effect = higher value; concentration not given here.
Assay [7] can be described thus: Cy5 fluorescence quenching or enhancement artefacts, artefact control for HCV NS3 helicase inhibitor project, biochemical, LOPAC1280 (AID 687037). The conditions noted are these: Cy5-DNA-NS3h complex fluorescence interference counterscreen. (In general: A counterscreen serves to expose hits that act by an unwanted route or on another target.)
Assay [8] in a line: phospholipid biosynthesis inhibitors in animal cells, primary screen, cell-based, LOPAC library, screen 4 (AID 1347384). The following applies: phospholipid biosynthesis inhibition screen, at 10 µM.
The nature of assay [9]: hESC survival regulators, cell-based (AID 493140).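 Note: cells exposed to compounds for four days before counting.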 The conditions noted are these: human embryonic stem cell survival screen; stronger effect = higher value.
Assay [10] is described as follows: survival rescue of mitochondrial mutant cells in low glucose, primary screen, MELAS cybrids, Rieske KO mouse fibroblasts, CellTiter-Glo (AID 1508586;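 active = mean z-score across replicates of 1.96 or higher in either the MELAS or the Rieske mutant cell line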;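 note: z relative to plate mean and SD of compound and empty wells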). Background: ATP-based viability assays read luminescence as a measure of living cells.
Setting [11] is: stronger effect = lower value, cell number ratio, induced over uninduced.
Where [12] appears, read: measured here: relative caspase fold change +Dox/-Dox.
Setting [13] is: measured here: total cells with miR-34 induction, stronger effect = lower value.
The mark [14] stands for this setting: measured here: total cells without miR-34 induction.

What is called remaining activity is the signal under treatment as a percentage of the control signal. What is called inhibition is the relative decrease from the control value, in per cent.

Where “and” joins values, the source holds several entries; their conditions need not be identical. Identical values can stand only once. Calls of active or inactive are those of the source. Unless noted, the rule behind the calls is not given here.

Regarding `CC(N)=NCc1cccc(CN)c1`, in [1], the period change is -0.015 h (inactive). Moreover, the remaining activity in [2] is 107% (inactive). In addition, the fold change is 1.05 (inactive) and 0.837 (inactive) in assay [3] (setting [11]); 1.01 and 0.692 in assay [3] (setting [12]). The cell count was 6210 and 7850 in [3] (setting [13]); 5900 and 9380 in assay [3] (setting [14]). The fold fluorescence in assay [4] is 3.53 [at 282.1 µM] (inactive). For the same compound, the z-score in assay [5] is 0 (inactive).
In the case of `COCc1nc2c([nH]1)c(=O)n(C)c(=O)n2CC(C)C`, the period change in assay [1] is -0.19 h (inactive). In addition, in assay [6], the inhibition is -4% (inactive). In assay [7], the fluorescence ratio (interference) was 0.9 (inactive). Moreover, the remaining activity in assay [2] was 101% (inactive). Moreover, the fold change in assay [3] (setting [11]) was 1.1 (inactive) and 0.916 (inactive) and 0.973 (inactive); in assay [3] (setting [12]), 1 and 1.13 and 0.871. The cell count is 11000 and 5700 and 9180 in assay [3] (setting [13]); 10000 and 6220 and 9430 in assay [3] (setting [14]). In assay [4], the fold fluorescence is 4.02 [at 187.8 µM] (inactive). Moreover, the call in assay [8] was inactive. For the same compound, in [5], the z-score was 0.515 (inactive) and -0.165 (inactive).
Take `CCCCCCCCCCCCCCCC(=O)OC(CC(=O)O)C[N+](C)(C)C` (centres undefined): the period change in assay [1] was 0.01 h (inactive). The survival in assay [9] is 103 (inactive). Moreover, in assay [6], the inhibition was -4% (inactive). Also, the fluorescence ratio (interference) in [7] is 1 (inactive). The remaining activity in assay [2] was 122% (inactive). In addition, the fold change was 1.09 (inactive) and 1.01 (inactive) in assay [3] (setting [11]); 0.674 and 0.826 in [3] (setting [12]). Besides, the cell count is 6530 and 7890 in assay [3] (setting [13]); 5960 and 7780 in assay [3] (setting [14]). The compound was classed as inactive in [8]. Also, in assay [5], the z-score is -1.29 (inactive) and -1.24 (inactive).
Take `NS(=O)(=O)C#Cc1ccccc1`: the inhibition in assay [6] was 0% (inactive). In addition, in [7], the fluorescence ratio (interference) is 1 (inactive). The remaining activity in assay [2] was 110% (inactive). The fold change in assay [3] (setting [11]) was 1.19 (inactive) and 0.967 (inactive) and 1.13 (inactive); in assay [3] (setting [12]) it was 1.2 and 0.467 and 1.12. Moreover, the cell count was 3660 and 6510 and 3430 in [3] (setting [13]); 3080 and 6730 and 3020 in [3] (setting [14]). Moreover, the compound was called inactive in assay [8]. Also, the z-score is -0.62 (inactive) in assay [10] (MELAS cybrid survival, CellTiter-Glo 48 h, stronger effect = higher value); -0.117 in assay [10] (Rieske KO mouse fibroblast survival, CellTiter-Glo 72 h); -1.27 (inactive) and -0.695 (inactive) in assay [5].
Consider `Fc1cccc(/C=N/N=C/c2cccc(F)c2)c1`, for which the remaining activity in assay [2] was 113% (inactive). Further, the fold change is 1.08 (inactive) and 0.921 (inactive) in [3] (setting [11]); 1.02 and 0.755 in assay [3] (setting [12]). Also, the cell count is 11300 and 8600 in assay [3] (setting [13]); 10400 and 9330 in assay [3] (setting [14]). Further, the call in assay [8] was inactive. In assay [5], the z-score was 0.64 (inactive) and 0.415 (inactive).
As to `O=C1C(SCCO)=C(SCCO)C(=O)c2ccccc21`, in assay [1], the period change is -0.12 h (inactive). The inhibition in assay [6] was -3% (inactive). Besides, in assay [7], the fluorescence ratio (interference) was 1 (inactive). For the same compound, the remaining activity in assay [2] is 112% (inactive). For the same compound, the fold change is 1.25 (inactive) and 0.776 (inactive) and 0.848 (inactive) in assay [3] (setting [11]); 0.902 and 1.05 and 1.12 in assay [3] (setting [12]). Further, the cell count in [3] (setting [13]) was 1490 and 1050 and 1210; in assay [3] (setting [14]) it was 1190 and 1350 and 1420. Further, the fold fluorescence in assay [4] was 6.37 [at 161.1 µM] (inactive). The outcome in assay [8] was inactive. Further, in assay [5], the z-score is -1.04 (inactive) and -0.82 (inactive).
